High-throughput results as filed in PubChem BioAssay.
ATXN2 expr inh = inhibitors of ATXN2 expression | HEK-293 ATXN2-luciferase reporter, luminescence, 24 h | Potency, µM (top dose mostly 57 µM), for inactives: top-dose activity change, negative = inhibition, most hits filed as inhibitors | actives 0.72% (n = 360,000); note: potency is the fitted concentration of half-maximal effect; % is set by controls: 0 for no effect and ±100 for the full control effect; nearly all actives have a fitted effect of over 55% in size
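qHTS (up to 57 uM final) was run with 24 h compound exposure of reporter cells at 37 °C. Each well was multiplexed: SteadyGlo luminescence measured ATXN2-luciferase expression after a fluorogenic Gly-Phe-AFC viability readout (25 uM final).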
S2 tox = cell viability loss in ATXN counter-screen; Potency, µM (titrated, usually from 56.7 µM), hits mostly cytotoxic; AID 651635; S2 cells (HEK-293 line with an ATXN2-luciferase reporter) viability, CellTiter-Fluor protease fluorescence, 24 h; actives 0.49% (n = 400,000); note: potency is the fitted concentration of half-maximal effect; nearly all actives have a fitted effect of over 40% in size
SW480 rerep = DNA re-replication induction in SW480 cells; SW480 DNA re-replication, Hoechst DNA content imaging, 48 h; AID 624297; actives 1.8% (n = 340,000); Potency, µM (series often up to 46.1 µM), without a hit: top-dose re-replication activation, usual class: activators; note: potency is the fitted concentration of half-maximal effect; % of control where 0% means no effect; nearly all actives have a fitted effect of over 55% in size
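Image-based read-out: total Hoechst fluorescence of nuclei (405 nm excitation, 500-530 nm emission), with hits raising the fraction of high-intensity nuclei. SW480 colon cells incubated 48 hr with compounds at 37 C.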
MCF10A rerep = DNA re-replication induction in MCF 10a cells; MCF 10A DNA re-replication, Hoechst nuclear intensity, 48 h; actives 2.9% (n = 350,000); Potency, µM (highest dose often 46.1 µM), for inactives: top-dose activity, positive = re-replication, actives largely listed as activators; note: potency is the fitted concentration of half-maximal effect; % of control where 0% means no effect; nearly all actives have a fitted effect of over 50% in size
IL1B secr inh = inflammasome signaling inhibition, IL-1 beta readout | THP-1 LPS/ATP IL-1B secretion, AlphaLISA, 16 h; hits give low values | activity change, % at 57.5 µM | actives 4.7% (n = 360,000) | AID 743279; in the data active = activity change below about -50%; inconclusive = mostly about -30% to -49%; note: % is set by controls: 0 for no effect and ±100 for the full control effect
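THP-1 cells pretreated 1 hr with compounds (up to 57.5 uM final), then stimulated with LPS (250 ng/mL final) plus ATP (1.25 mM final); secreted IL-1B measured by AlphaLISA after 16 hr, decreased signal indicating inhibition.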
PINK1 expr mod = changes PINK1 expression. PINK1 immunofluorescence, high-content cytometry, 24 h. Potency, µM (top dose mostly 76.6 µM), without a hit: top-dose activation (PINK1 increase), actives largely listed as activators. actives 0.2% (n = 410,000); active = well fitted activation curve with a large enough effect; inconclusive = small, poorly fitted or top-dose-only effect; cell line not stated here; note: potency is the fitted concentration of half-maximal effect; % of control where 0% means no effect; nearly all actives have a fitted effect of over 65% in size
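Readout is PINK1 immunofluorescence, quantified alongside mitochondrial, cell and nuclear markers by laser-scanning microplate cytometry. Cells from a stable line were exposed to compound titrations (5 concentrations) for 24 hours, with CCCP controls.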
An asterisk follows results filed as active; i = inactive; ? = inconclusive; . = no result shown; ! = not active in a repeat; [ ] = remark or other dose. The list is not random: actives were taken first. Their share in the collection is about 7.1%. Unless noted, calls come from the whole dose curve; as a rule, active = well fitted curve in the direction sought with a large enough effect; inconclusive = small, poorly fitted or top-dose-only effect, or another doubt; inactive = no such curve, though single readings can be large; an effect the other way counts as inactive or inconclusive.

SMILES	ATXN2 expr inh	S2 tox	SW480 rerep	MCF10A rerep	IL1B secr inh	PINK1 expr mod
CCC1CN(C(=O)N2CCC(C(=O)NCCN(CC)CC)CC2)c2ccccc2O1 (centres undefined)	.	.	.	.	.	-1%
CCOC(=O)CCC1(C(=O)OC)C(=O)CCCCCC=C1C(=O)OC (centres undefined)	.	i	.	.	-51*	0%
O=C(O)c1cccc(CN2C(=O)SC(Nc3ccccc3)C2=O)c1 (centres undefined)	4%	i	-4%	23µM*	-6	1%
COc1ccc(S(=O)(=O)NCCc2csc3nc(-c4ccc(Cl)cc4)nn23)cc1C	.	.	.	.	.	4%
FC(F)(F)c1ccc(N2CCN(c3cc(-c4ccccc4)nc4ncnn34)CC2)nc1	?	i	9%	-1%	-61*	.
O=C(NC(c1ccc2c(c1)OCO2)c1ccccn1)C1CCN(CCOc2ccccc2)CC1 (centres undefined)	9%	i	.	.	-14	-1%
COc1ccc(-c2nc(CSCC(=O)NCCC(C)C)c(C)o2)cc1OC	.	.	.	.	.	4%
OCC1(Cc2ccc(Cl)cc2)CCN(Cc2ccccc2F)CC1	-35%	i	-9%	12%	-26	3%
CC(/C=C1\SC(=S)N(CCC(=O)Nc2nc(C)cs2)C1=O)=C\c1ccccc1	18%	i	-2%	24%	-6	40µM*
CC1CCN(S(=O)(=O)c2ccc(C(=O)Nc3nnc(C4CC4)o3)cc2)CC1	?	i	13µM*	?	60	1%
Cc1c(C(=O)NCc2cccc(Cl)c2)sc2ncnc(N(C)C3CCCCC3)c12	?	i	.	.	.	3%
COc1cccc(C(=O)N2c3nc(-c4ccco4)nn3C3(CCCCC3)[C@@H]3CCCC[C@@H]32)c1	.	.	.	.	.	2%
COc1ccc2ccccc2c1/C=N/NC(=O)c1ccc(C)nc1	.	i	-10%	15%	-10	1%
COc1cc(=O)n2c(c1C(=O)N(C)Cc1nonc1C)CCN(Cc1cc(C)c(C)cc1C)CC2	.	i	.	.	.	1%
CC(/C=C/c1ccc(O)cc1)=NNc1ccccc1	-3%	i	?	23µM*	-16	6%
O=C(N/C(=C/c1ccc(Cl)cc1)c1nc2ccccc2[nH]1)c1ccco1	-6%	i	-2%	?	-28	7%
NCC(O)(c1ccc(Cl)cc1)c1ccc(Cl)cc1	.	?	7%	?	-56*	11%
Cc1ccc(N=C2NC(=O)/C(=C\c3ccc(C)s3)S2)cc1	17%	i	1%	3%	-11	6%
CCc1c(C(=O)N/N=C/c2cccs2)nnn1-c1nonc1N	-7%	i	-1%	-4%	0	1%
CC1=C(C(=O)Nc2ccc(C)c(C)c2)C2(CCCCCC2)OC1=O	.	.	.	.	.	2%
Cc1ccnc(NC(=O)C2CCN(S(=O)(=O)c3cccc4nonc34)CC2)c1	4%	i	0%	-19%	-51*	1%
CCC(C)Sc1oc(-c2ccco2)nc1S(=O)(=O)c1ccc(C)cc1 (centres undefined)	-3%	i	.	.	.	2%
CCOc1ccc(N2CC(c3nc4ccccc4n3Cc3cccc(Cl)c3)CC2=O)cc1 (centres undefined)	-1%	i	.	.	.	1%
C=CCn1c(=O)c2c3c(sc2n2c(Nc4ccc(C(=O)OCC)cc4)nnc12)CCCC3	.	.	13µM*	11%	14	.
O=C(Nc1cccc(S(=O)(=O)N2CCOCC2)c1)c1ccc2c(=O)n3c(nc2c1)CCCCC3	?	i	-6%	?	-86*	0%
SMILES	ATXN2 expr inh	S2 tox	SW480 rerep	MCF10A rerep	IL1B secr inh	PINK1 expr mod
CC(Sc1nnc2ccc3ccccc3n12)C(=O)Nc1ccc(Cl)cc1 (centres undefined)	.	.	.	.	.	-1%
C[C@]12CCC(=O)C=C1CC[C@@H]1[C@@H]2[C@@H](O)C[C@@]2(C)[C@H]1CC[C@]2(O)C(=O)CO	1%	i	-4%	7%	-58*!	2%
CCOC(=O)c1nnn(-c2nonc2-n2cccc2)c1CN1CCC(C)CC1	-13%	i	?	26µM*	?	1%
Cc1cccn2c(=O)c3cc(C(=O)NCCN4CCOCC4)c(=N)n(CCCN4CCOCC4)c3nc12	-36%	i	1.2µM*	?	-25	0%
COc1ccc(Cc2nnc(NC(=O)c3ccccc3[N+](=O)[O-])s2)cc1	.	i	-75%	23µM*	1	-1%
Cc1ccc(-c2nc(NC(=O)c3nn(C)cc3[N+](=O)[O-])sc2C)cc1C	?	i	1.5µM*	?	-119*	-1%
O=C(CCS(=O)(=O)c1nc(-c2cccs2)cc(C(F)(F)F)n1)Nc1ccc(OC(F)(F)F)cc1	-18%	16µM*	.	.	.	1%
CCC1N=C(SC)NC(C)=C1C(=O)c1ccccc1 (centres undefined)	.	i	3%	0%	-3	-2%
CCc1ccc(OCC(O)CN2CCC(CN3C(=O)c4cccc5cccc(c45)C3=O)CC2)cc1 (centres undefined)	25µM*	.	-1%	-11%	-10	-1%
C[C@@H](NC(=O)c1[nH]cnc1C(=O)Nc1cccc(Cl)c1)c1ccccc1	-16%	?	-7%[9.22 µM]	12µM*	6	3%
NC(=NCCc1ccccc1)NC(=O)c1cc(Cl)ccc1O	3%	i	21µM*	?	-11	?
Cc1ccc2nc(/C(C#N)=C/c3ccccc3C(=O)O)[nH]c2c1	18%	i	8%	?	29	1%
CN(C)c1ccc(C#Cc2ccc3cc(CCO)oc(=O)c3c2)cc1	36%	i	?	12µM*	24	?
COc1ccc(NC(=O)C2(c3cccs3)CCOCC2)cc1Cl	-11%	i	.	.	.	2%
COc1ccc(CNC(=O)c2c3c(nc4ccccc24)C(=O)N(C2CCCCC2)C3)cc1	.	.	.	.	.	1%
COc1ccc(-c2noc(CN(C(=O)COc3cc(C)c(Br)c(C)c3)C(C)C)n2)cc1	-39%	?	.	.	.	3%
CC1CCN(c2ccccc2NC(=S)NC(=O)c2ccco2)CC1	-2%	i	9%	18µM*	3	15%
COc1cccc(N/C(C)=C/C(=O)c2ccc(Br)cc2)c1	50%	i	0%	21µM*	-8	1%
O=C(CSc1nc2ccc(Cl)cc2[nH]1)NCc1ccco1	1%	i	-2%	?	-67*	-1%
